Laboratory results from PubChem BioAssay (Tox21).
Where “and” joins values, the source holds several entries; their conditions need not be identical. Identical values can stand only once. Records with an inconclusive call do not appear. Some structures have more than one record in an assay (separate samples or runs), and their calls can disagree. Calls of active or inactive are those of the source. Unless noted, the call rests on the fitted dose curve; in most records, active means well fitted curve in the direction sought with a large enough effect in the repeat runs; inconclusive means weak or mixed curves; inactive means no such curve, though single readings can be large; an effect the other way counts as inactive or inconclusive.

Assays:
[1] = biological target: Progesterone receptor (Homo sapiens) (UniProt P06401); assay: qHTS assay to identify small molecule agonists of the progesterone receptor (PR) signaling pathway (AID 1346784; calls by dose curve; further: nearly all actives have a fitted effect of over 30% in size)
Sequence of Progesterone receptor (Homo sapiens) (P06401 whole entry, looked up): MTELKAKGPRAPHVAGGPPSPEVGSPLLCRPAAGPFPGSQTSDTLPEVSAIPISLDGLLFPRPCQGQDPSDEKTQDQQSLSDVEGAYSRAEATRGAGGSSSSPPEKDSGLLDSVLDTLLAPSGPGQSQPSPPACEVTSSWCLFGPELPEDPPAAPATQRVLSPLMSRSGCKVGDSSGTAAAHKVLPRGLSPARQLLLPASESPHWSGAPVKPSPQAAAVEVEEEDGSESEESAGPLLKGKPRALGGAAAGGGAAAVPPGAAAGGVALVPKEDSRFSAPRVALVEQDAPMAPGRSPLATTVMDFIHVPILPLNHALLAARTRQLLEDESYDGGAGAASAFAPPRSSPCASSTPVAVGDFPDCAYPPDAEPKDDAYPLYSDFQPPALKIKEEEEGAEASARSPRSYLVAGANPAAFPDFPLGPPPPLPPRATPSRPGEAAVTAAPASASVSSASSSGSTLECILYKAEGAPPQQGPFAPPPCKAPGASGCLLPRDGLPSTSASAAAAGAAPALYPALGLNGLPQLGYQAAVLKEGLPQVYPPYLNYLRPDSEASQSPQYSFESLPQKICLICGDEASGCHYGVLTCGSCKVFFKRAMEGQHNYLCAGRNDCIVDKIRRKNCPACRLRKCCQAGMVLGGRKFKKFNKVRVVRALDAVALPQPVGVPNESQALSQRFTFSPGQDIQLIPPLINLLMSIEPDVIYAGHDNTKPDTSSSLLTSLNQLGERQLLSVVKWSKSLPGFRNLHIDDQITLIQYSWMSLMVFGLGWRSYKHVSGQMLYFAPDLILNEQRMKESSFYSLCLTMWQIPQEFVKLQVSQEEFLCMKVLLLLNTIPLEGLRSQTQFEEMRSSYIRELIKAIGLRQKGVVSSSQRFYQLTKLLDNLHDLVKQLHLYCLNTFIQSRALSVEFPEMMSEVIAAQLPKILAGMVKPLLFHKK
Summary of the method: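 Using charcoal-stripped serum (2%) to limit endogenous steroids, PR-UAS-bla HEK 293T cells received compounds for 16 hr at 37C after 6 hr plating; beta-lactamase FRET fluorescence was recorded following 2 hr substrate loading at room temperature.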

[2] = biological target: Progesterone receptor (Homo sapiens) (UniProt P06401); assay: qHTS assay to identify small molecule antagonists of the progesterone receptor (PR) signaling pathway (AID 1346795; active means well fitted inhibition curve with a large enough effect in the signal ratio in the repeat runs, not every such curve was filed as active; the % refers to the signal ratio)
Summary of the method: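 Inhibition of R5020-induced (1 nM final) beta-lactamase reporter signal in PR-UAS-bla HEK293T cells was scored by FRET fluorescence after overnight (16 hr) compound treatment.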

[3] = qHTS assay to identify small molecule antagonists of the progesterone receptor (PR) signaling pathway - cell viability counter screen (AID 1346798); further: nearly all actives have a fitted effect of over 50% in size; further: potency means the concentration at half of the fitted maximal effect; on activity change, negative = cytotoxicity: series mostly up to about 92 µM
Summary of the method: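 ATP content as viability readout: CellTiter-Glo luminescence, 30 min room temperature, in PR-UAS-bla HEK293T cells after 16 hr compound/R5020 treatment at 37C and 5% CO2.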

[4] = qHTS assay to identify small molecule agonists of the progesterone receptor (PR) signaling pathway - cell viability counter screen (AID 1346799; calls by dose curve; further: nearly all actives have a fitted effect of over 45% in size; further: potency means the concentration at half of the fitted maximal effect)
Summary of the method: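 Cytotoxicity in PR-bla HEK293T cells: 16 h compound, 37C; CellTiter-Glo added post-FRET read; luminescence after 30 min RT.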

[5] = biological target: Thyrotropin-releasing hormone receptor (Homo sapiens) (UniProt P34981); assay: qHTS assay to identify small molecule antagonists of the thyrotropin-releasing hormone receptor (TRHR) signaling pathway (AID 1346877; active means well fitted inhibition curve with a large enough effect in the repeat runs, not every such curve was filed as active; further: series mostly up to about 51 µM)
Sequence of Thyrotropin-releasing hormone receptor (Homo sapiens) (P34981 whole entry, looked up): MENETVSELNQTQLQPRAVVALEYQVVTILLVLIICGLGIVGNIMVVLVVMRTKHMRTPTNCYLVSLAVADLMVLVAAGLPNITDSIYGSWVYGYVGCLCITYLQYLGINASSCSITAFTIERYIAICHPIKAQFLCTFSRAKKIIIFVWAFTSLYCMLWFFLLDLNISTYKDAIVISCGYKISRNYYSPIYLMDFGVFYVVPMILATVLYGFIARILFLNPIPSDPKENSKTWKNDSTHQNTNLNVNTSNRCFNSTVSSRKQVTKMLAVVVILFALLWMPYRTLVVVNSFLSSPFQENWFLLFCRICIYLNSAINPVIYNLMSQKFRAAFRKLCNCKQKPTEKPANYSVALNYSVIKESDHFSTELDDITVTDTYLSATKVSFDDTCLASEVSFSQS
Summary of the method: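 HEK293/TRHR cells, 18 h, 37 °C; Ca2+ dye 2 h; cpd 5 min RT; TRH 1 nM final; fluorescence read 3 min, 1 s intervals; 15 concs, triplicate.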

[6] = Caspase-3/7 induction in HepG2 cells by small molecules, qHTS assay (AID 1346978); further: nearly all actives have a fitted effect of over 15% in size; further: potency means the concentration at half of the fitted maximal effect
Summary of the method: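 Wild-type HepG2 cells (2,000/well) were settled 5 h at 37 C, 5% CO2, then exposed to compounds in DMSO for 17 h. Caspase-3/7 activity was read by luminescence 30 min after adding Caspase-Glo 3/7 reagent at room temperature.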

[7] = Caspase-3/7 induction in CHO-K1 cells by small molecules, qHTS assay (AID 1346980); further: nearly all actives have a fitted effect of over 15% in size
Summary of the method: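 Wild-type cells were seeded at 1,500 per well and settled 5 hr at 37 C, 5% CO2, then exposed to DMSO-dissolved compounds for 17 hr. Caspase-Glo 3/7 reagent was added, and luminescence was read after 30min at room temperature.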

[8] = biological target: Nuclear receptor subfamily 1 group I member 2 (Homo sapiens) (UniProt O75469); assay: Human pregnane X receptor (PXR) small molecule agonists, qHTS assay (AID 1346982); further: nearly all actives have a fitted effect of over 35% in size; further: potency means the concentration at half of the fitted maximal effect
Sequence of Nuclear receptor subfamily 1 group I member 2 (Homo sapiens) (O75469 whole entry, looked up): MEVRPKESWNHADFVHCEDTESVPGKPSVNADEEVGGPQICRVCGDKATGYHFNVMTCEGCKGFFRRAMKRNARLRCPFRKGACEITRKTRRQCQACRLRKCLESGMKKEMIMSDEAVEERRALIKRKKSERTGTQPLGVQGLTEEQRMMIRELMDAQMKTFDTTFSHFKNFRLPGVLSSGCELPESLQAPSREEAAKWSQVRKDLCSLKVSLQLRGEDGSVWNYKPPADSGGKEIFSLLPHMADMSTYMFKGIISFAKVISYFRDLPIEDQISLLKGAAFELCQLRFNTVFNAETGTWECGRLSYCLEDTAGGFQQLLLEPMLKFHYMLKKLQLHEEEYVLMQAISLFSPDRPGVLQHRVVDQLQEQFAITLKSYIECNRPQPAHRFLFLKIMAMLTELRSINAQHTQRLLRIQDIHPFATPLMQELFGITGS
Summary of the method: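 HepG2 PXR-Luc reporter line, 5% charcoal-stripped FBS; 5 hr pre-incubation, compound (DMSO) 24 hr at 37 C/5% CO2; ONE-Glo 30 min RT; luminescence read-out.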

[9] = qHTS assay to identify small molecule agonists of the estrogen receptor alpha (ER-alpha) signaling pathway in the presence of an antagonist - cell viability counter screen (AID 1259386);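 further: cells exposed to compounds for 22 h at 37 °C before the viability read; nearly all actives have a fitted effect of over 30% in size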; further: potency means the concentration at half of the fitted maximal effect; on activity change, negative = cytotoxicity: series mostly up to about 92 µM
Summary of the method: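 Read-out: CellTiter-Fluor fluorescence after 1hr reagent incubation, measured in the same wells as the luciferase readout. VM7Luc4E2 cells were exposed to 15 compound concentrations with 10.0nM ICI-182,780 for 22hr at 37C.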

[10] = qHTS assay to identify small molecule agonists of the TGF-beta/Smad signaling pathway - cell viability counter screen (AID 1346829); further: top concentration of the series differs between compounds; nearly all actives have a fitted effect of over 45% in size
Summary of the method: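 Same-well cytotoxicity: CellTiter-Glo added after the 2 hr room-temperature beta-lactamase substrate step, luminescence measured 30 min later; cells had 5 hr of compound at 37 C.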

[11] = qHTS assay to identify small molecule agonists of the TGF-beta/Smad signaling pathway (AID 1346859; active means well fitted activation curve with a large enough effect in the signal ratio in the repeat runs, not every such curve was filed as active; the % refers to the signal ratio; further: series mostly up to about 77 µM)
Summary of the method: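 Stable Smad binding element-beta-lactamase HEK 293T cells; 5 hr compound exposure at 37 C under 5% CO2; 2 hr room-temperature substrate step; fluorescence excited at 405 nm, collected at 460 nm and 530 nm.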

[12] = Human pregnane X receptor (PXR) small molecule agonists, qHTS cell viability counter screen (AID 1346977); further: nearly all actives have a fitted effect of over 50% in size; further: potency means the concentration at half of the fitted maximal effect
Summary of the method: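 Readout is CellTiter-Fluor fluorescence from PXR-Luc HepG2 cells. Plated cells rested 5hr, then were treated with compounds for 24hr at 37C and 5% CO2, with reagent present during the last hour.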

[13] = Caspase-3/7 induction in CHO-K1 cells by small molecules, qHTS cell viability counter screen (AID 1346979); further: nearly all actives have a fitted effect of over 35% in size; further: potency means the concentration at half of the fitted maximal effect
Summary of the method: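 To flag cytotoxic compounds, treated CHO-K1 wild-type cells were given CellTiter-Fluor at 16hr and read fluorescently after 1hr at 37C; the caspase-3/7 luminescence was measured in these same wells.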

[14] = Caspase-3/7 induction in HepG2 cells by small molecules, qHTS cell viability counter screen (AID 1346981); further: nearly all actives have a fitted effect of over 30% in size; further: potency means the concentration at half of the fitted maximal effect; on activity change, negative = cytotoxicity: series mostly up to about 92 µM
Summary of the method: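 Fluorescence read-out of live-cell protease activity (CellTiter-Fluor) after 1 hr with reagent. This was measured in the same wells as the caspase-3/7 luminescence, on HepG2 cells exposed to DMSO-dissolved compounds for 16 hr at 37 C.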

[15] = qHTS assay to identify small molecule antagonists of the TGF-beta/Smad signaling pathway - cell viability counter screen (AID 1346824); further: nearly all actives have a fitted effect of over 50% in size
Summary of the method: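 SBE-bla HEK 293T cells were plated overnight at 37 C, then given compounds in DMSO plus TGF-beta1 (added as 0.25 ng/mL solution) for 5 hr. After the bla read, CellTiter-Glo was added to the same wells and luminescence read after 30 min at room temperature.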

[16] = biological target: Thyrotropin receptor (Homo sapiens) (UniProt P16473); assay: qHTS assay to identify small molecule antagonists of the thyroid stimulating hormone receptor (TSHR) signaling pathway (AID 1259385; calls by dose curve; further: nearly all actives have a fitted effect of over 20% in size)
Sequence of Thyrotropin receptor (Homo sapiens) (P16473 whole entry, looked up): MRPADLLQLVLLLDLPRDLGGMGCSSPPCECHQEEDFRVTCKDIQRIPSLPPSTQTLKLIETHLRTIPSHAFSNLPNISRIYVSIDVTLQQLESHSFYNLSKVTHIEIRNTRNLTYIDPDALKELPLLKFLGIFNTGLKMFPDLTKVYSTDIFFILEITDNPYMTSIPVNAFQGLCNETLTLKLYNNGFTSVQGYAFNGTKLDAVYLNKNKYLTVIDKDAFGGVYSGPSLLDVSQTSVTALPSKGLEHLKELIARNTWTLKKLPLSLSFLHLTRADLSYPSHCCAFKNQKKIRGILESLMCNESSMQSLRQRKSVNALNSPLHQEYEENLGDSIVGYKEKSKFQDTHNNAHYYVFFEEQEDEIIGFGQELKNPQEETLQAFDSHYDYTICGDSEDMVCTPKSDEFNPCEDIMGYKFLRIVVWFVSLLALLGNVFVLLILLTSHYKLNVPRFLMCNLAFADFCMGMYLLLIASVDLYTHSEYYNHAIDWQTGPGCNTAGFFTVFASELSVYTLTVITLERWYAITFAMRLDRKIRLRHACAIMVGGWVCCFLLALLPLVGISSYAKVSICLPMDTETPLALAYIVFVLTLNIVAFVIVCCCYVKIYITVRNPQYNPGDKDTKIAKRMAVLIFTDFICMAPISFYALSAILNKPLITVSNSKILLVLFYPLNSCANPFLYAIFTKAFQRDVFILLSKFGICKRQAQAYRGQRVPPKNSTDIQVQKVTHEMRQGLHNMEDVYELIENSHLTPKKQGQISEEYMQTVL
Summary of the method: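 TSHR-HEK293 cells were plated and held 18 h at 37C/5% CO2, then given compound plus Ro20-1724 and stimulated with TSH at 1.5 ng/mL final. After 30 min at room temperature, cAMP was detected with cAMP-d2/anti-cAMP-cryptate (1 h) by fluorescence.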

[17] = biological target: Thyrotropin-releasing hormone receptor (Homo sapiens) (UniProt P34981); assay: qHTS assay to identify small molecule agonists of the thyrotropin-releasing hormone receptor (TRHR) signaling pathway (AID 1346891; calls by dose curve; further: potency means the concentration at half of the fitted maximal effect;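 on activation: HEK293 cells expressing TRHR with calcium dye readout; series mostly up to about 58 µM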)
Summary of the method: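 In 1536-format, 1500 TRHR-Hek293 cells per well grew 18 h, took up calcium dye for 2 h at 37 °C, received compound, and were read kinetically; 15-point titrations, triplicates.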

[18] = biological target: Nuclear receptor subfamily 1 group I member 2 (Rattus norvegicus) (UniProt Q9R1A7); assay: Rat pregnane X receptor (rPXR) activation by small molecules, qHTS assay (AID 1346983); conditions: rPXR luciferase reporter cells, One-Glo luminescence, 24 h; max activation: stronger effect = higher value; further: nearly all actives have a fitted effect of over 20% in size
Sequence of Nuclear receptor subfamily 1 group I member 2 (Rattus norvegicus) (Q9R1A7 whole entry, looked up): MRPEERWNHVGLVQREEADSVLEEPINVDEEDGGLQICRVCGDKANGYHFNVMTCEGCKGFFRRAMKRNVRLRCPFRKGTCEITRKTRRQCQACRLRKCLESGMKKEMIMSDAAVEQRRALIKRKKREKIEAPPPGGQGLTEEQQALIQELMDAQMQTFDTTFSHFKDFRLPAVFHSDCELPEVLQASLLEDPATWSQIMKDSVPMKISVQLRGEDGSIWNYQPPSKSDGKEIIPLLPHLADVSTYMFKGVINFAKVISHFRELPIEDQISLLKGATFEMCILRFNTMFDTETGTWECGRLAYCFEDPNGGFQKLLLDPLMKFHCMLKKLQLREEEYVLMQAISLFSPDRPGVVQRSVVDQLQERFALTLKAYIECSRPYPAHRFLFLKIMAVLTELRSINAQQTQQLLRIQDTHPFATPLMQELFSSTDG
Summary of the method: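 Cell-based rPXR luciferase reporter assay, 2,000 cells per well, rested 5hr at 37 C before compound addition in DMSO, then 24 hr at 37 C. One-Glo reagent was added and luminescence read after 30 min at room temperature.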

[19] = biological target: Nuclear receptor subfamily 1 group I member 2 (Homo sapiens) (UniProt O75469); assay: CYP3A4 induction through human pregnane X receptor (PXR) by small molecules, qHTS assay (AID 1346984); further: nearly all actives have a fitted effect of over 40% in size
Summary of the method: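 HepG2-derived DPX-2 line carrying PXR plus a CYP3A4-promoter luciferase reporter; cells plated 5 hr, compound-exposed 24 hr at 37C. CYP3A4 activity probed with 3uM (final) Luciferin-IPA for 3hr, then luciferase read after One-Glo.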

[20] = biological target: Nuclear receptor subfamily 1 group I member 2 (Homo sapiens) (UniProt O75469); assay: Human pregnane X receptor (PXR) activation by small molecules, qHTS assay (AID 1346985); further: nearly all actives have a fitted effect of over 40% in size
Summary of the method: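 DPX-2 cells (HepG2 co-transfected with a PXR response element and a CYP3A4-promoter luciferase construct) were seeded at 2,000 per well, rested 5 hr at 37C, then exposed to DMSO-dissolved compounds for 24 hr. Activation was read as luciferase luminescence.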
On the % scale 0 is the no-effect control and ±100 the full control effect.

Nc1ccc2c(c1)CN1C(=O)c3ccccc3C1=N2
inactive: activation [1] -0.634% [at 19 µM] | activity change, negative = inhibition [2] -14.5% [at 18.9 µM] | activity change, negative = cytotoxicity [3] -15.2% [at 18.9 µM] | activity change, negative = cytotoxicity [4] -25.1% [at 19 µM] | activity, negative = inhibition [5] -0.792% [at 10.5 µM] | caspase activation [6] -14.3% [at 19 µM] | caspase-3/7 activation [7] -7.02% [at 19 µM]
active: Potency [8] 0.073 µM

Nc1ccc([N+](=O)[O-])cc1O
inactive: Potency [10] | outcome [11] | Potency [6] | Potency [7]
active: Potency [9] 27.3 µM | Potency [12] 30.6 µM | Potency [13] 40.9 µM | Potency [14] 48.6 µM | Potency [8] 61.1 µM

CN1CCC[C@H]1c1cccnc1
inactive: Potency [9] | Potency [1] | Potency [2] | Potency [3] | Potency [4] | Potency [15] | Potency [10] | outcome [11] | Potency [5] | Potency [12] | Potency [6] | Potency [13] | Potency [7] | Potency [14] | Potency [8]

CC(C)c1c(C(=O)Nc2ccccc2)c(-c2ccccc2)c(-c2ccc(F)cc2)n1CC[C@@H](O)C[C@@H](O)CC(=O)O
inactive: Potency [16] | Potency [9] | Potency [15] | Potency [10] | outcome [11] | Potency [5] | Potency [12] | Potency [7] | Potency [14]
active: Potency [3] 6.41 µM | Potency [4] 1.48 µM and 227 nM and 2.11 µM | Potency [6] 26.3 µM

NS(=O)(=O)O
inactive: Potency [9] | Potency [1] | Potency [2] | Potency [3] | Potency [4] | Potency [15] | Potency [10] | outcome [11] | Potency [12] | Potency [6] | Potency [13] | Potency [7] | Potency [14] | Potency [8]

COc1cccc(O)c1O
active: Potency [13] 63.5 µM | Potency [8] 25.3 µM
inactive: Potency [1] | Potency [2] | Potency [3] | Potency [4] | Potency [15] | Potency [10] | outcome [11] | Potency [5] | Potency [17] | Potency [6] | Potency [7]

CCN(Cc1c(F)cccc1Cl)c1c([N+](=O)[O-])cc(C(F)(F)F)cc1[N+](=O)[O-]
active: Potency [3] 21.7 µM | Potency [4] 8.63 µM | Potency [13] 54.5 µM | Potency [8] 8.63 µM
inactive: Potency [9] | Potency [1] | Potency [15] | Potency [10] | outcome [11] | Potency [5] | Potency [17] | Potency [12] | Potency [6] | Potency [7] | Potency [14]

Cc1c(C(=O)O)c(O)cc2c1C(=O)c1c(O)c([C@@H]3O[C@H](CO)[C@@H](O)[C@H](O)[C@H]3O)c(O)c(O)c1C2=O
inactive: Potency [1] | Potency [2] | Potency [3] | Potency [4] | Potency [15] | Potency [10] | outcome [11] | Potency [5] | Potency [6] | Potency [7] | Potency [8] | max activation [18] -3.66% | Potency [19] | outcome [20]
active: Potency [9] 26.6 µM and 15.4 µM and 13.3 µM | Potency [12] 11.2 µM and 13.7 µM and 23.7 µM | Potency [13] 33.5 µM and 27.3 µM and 23.7 µM | Potency [14] 18.9 µM and 15.4 µM and 26.6 µM

CCCCNC(=O)NS(=O)(=O)c1ccc(C)cc1
inactive: Potency [9] | Potency [1] | Potency [2] | Potency [3] | Potency [4] | Potency [15] | Potency [10] | outcome [11] | Potency [5] | Potency [12] | Potency [6] | Potency [13] | Potency [7] | Potency [14]

C1=CC2C3C=CC(C3)C2C1 (stereo unspecified)
inactive: Potency [9] | Potency [1] | Potency [3] | Potency [15] | Potency [10] | outcome [11] | Potency [12] | Potency [6] | Potency [13] | Potency [7] | Potency [14]
active: Potency [17] 34.1 µM

Cc1ccc(S(=O)(=O)O)cc1
inactive: Potency [9] | Potency [1] | Potency [2] | Potency [3] | Potency [4] | Potency [15] | Potency [10] | outcome [11] | Potency [12] | Potency [6] | Potency [13] | Potency [7] | Potency [14]

C=C1CC[C@H](O)C/C1=C\C=C1/CCC[C@]2(C)[C@@H]([C@H](C)CCCC(C)C)CC[C@@H]12
inactive: Potency [16] | Potency [15] | Potency [10] | outcome [11] | Potency [5] | Potency [17] | Potency [12] | Potency [14] | max activation [18] 1.13% | Potency [19]
active: Potency [13] 48.1 µM | Potency [8] 17.1 µM

O=S1(=O)OC(c2ccc(O)cc2)(c2ccc(O)cc2)c2ccccc21
inactive: Potency [1] | Potency [2] | Potency [3] | Potency [4] | Potency [15] | Potency [10] | outcome [11] | Potency [5] | Potency [6] | Potency [7] | Potency [8] | max activation [18] 1.08% | Potency [19] | outcome [20]
active: Potency [9] 19.3 µM and 17.2 µM and 13.3 µM | Potency [12] 24.3 µM and 30.6 µM and 9.44 µM | Potency [13] 30.6 µM and 13.3 µM | Potency [14] 34.4 µM and 48.6 µM and 15 µM

CC(=O)CC(c1ccccc1)c1c(O)c2ccccc2oc1=O (stereo unspecified)
inactive: Potency [9] | Potency [1] | Potency [2] | Potency [3] | Potency [4] | Potency [15] | Potency [10] | outcome [11] | Potency [12] | Potency [7] | Potency [14] | max activation [18] -3.82%
68.9 µM (active) and inactive: Potency [13]
